# Measurements: ChEMBL document CHEMBL3988442, “University of Dundee, Small-Polar-MMV Screening Library” (2021)
# Among all 69,000 compounds or so, about 1,000 (1.4%) showed an effect of 50% or more. This is one part of a sample in which strong results are shown more often than they occur.
# Test system: Leishmania donovani
# Assay: Leishmania intramacrophage assay
# Format: functional, organism-based
# Parameters: scale not given: in the data most compounds retested in dose-response had high values
smiles,measurement,setting,value
Cc1cc(C)n(Cc2ccc(-c3noc(C(=O)NC[C@@H](C)O)n3)cc2)n1,Percent Effect,"30.3 µM, […]",18.71%
O=C(O)C(F)(F)F.O=C(O)C(F)(F)F.c1cnc(N2CCC3(CCN(Cc4ccncc4)CC3)CC2)nc1,Percent Effect,"30 µM, 30.03 µM",38.21%
Cc1nccn1CC1CCCN(S(=O)(=O)c2cnn(C)c2)C1 (stereo not given),Percent Effect,"30.3 µM, […]",12.01%
O=C(N1CCOCC1)N1CCOC[C@H](Oc2ccc(C(F)(F)F)cc2)C1,Percent Effect,"30.3 µM, […]",-1.363%
COc1cc(Cl)cc(CN2CCCC(N3CCCC3)C2)c1OC (stereo not given),Percent Effect,"30.3 µM, […]",12.54%
COc1cc(CN2CC[C@@H](N3CCCCCC3)[C@H](O)C2)cc(Cl)c1OC,Percent Effect,"30.3 µM, […]",50.85%
COc1cc(Cl)c(CN2CCC(C(N)=O)C2)cc1Cl (stereo not given),Percent Effect,"30.3 µM, […]",31.88%
COCCC(=O)N1CCC2(CCN(Cc3ccc(OC)c(F)c3)C2)C1 (stereo not given),Percent Effect,"30.3 µM, […]",-20.78%
CC(=O)NCc1ccc(C(=O)N2CCCc3c(F)ccc(C)c32)cc1,Percent Effect,"30.3 µM, […]",35.68%
COc1cccc2c1OCC(Cc1cc(C(N)=O)ccn1)C2 (stereo not given),Percent Effect,"30.3 µM, […]",69.64%
CNC(=O)c1ccnc(CC2COc3c(cccc3OC)C2)c1 (stereo not given),Percent Effect,"30.3 µM, […]",-40.6%
COc1cccc2c1OCC(Cc1cc(C(=O)N3CCCC3)ccn1)C2 (stereo not given),Percent Effect,"30.3 µM, […]",20.15%
CCOc1ncccc1CNC(=O)Nc1ccccc1,Percent Effect,30 µM,-12.58%
COc1nn(C)cc1-c1nnc(SCc2cccnc2)n1C,Percent Effect,"30.3 µM, […]",-1.752%
CC(C)=CCC1(C(=O)O)CCCN(CCC(=O)NC2CC2)C1 (stereo not given),Percent Effect,"30.3 µM, […]",0.5122%
CCN(CC)C(=O)c1nc2c(s1)CCN(Cc1cccc(OC)c1)CC2.O=C(O)C(F)(F)F,Percent Effect,"30.3 µM, […]",-7.279%
COc1ccc(OCCN(C)c2cc(C)nc(N)n2)cc1,Percent Effect,"30.3 µM, […]",6.601%
COc1ccccc1OCCN(C)c1cc(C)nc(N)n1,Percent Effect,"30.3 µM, […]",6.974%
Cc1cc(N(C)CCOc2ccccc2F)nc(N)n1,Percent Effect,"30.3 µM, […]",60.08%
Cc1nc(C2CCCN2CC(=O)Nc2cc(C(C)(C)C)nn2C)no1 (stereo not given),Percent Effect,30 µM,12.3%
CC(C)n1cnnc1CN(C)CC1CCCNC1 (stereo not given),Percent Effect,"30.3 µM, […]",32.72%
Cl.N#Cc1ccc(NC(=O)C2CSCN2)cc1 (stereo not given),Percent Effect,"30.3 µM, […]",0.03454%
CS(=O)(=O)NCCC1CN(Cc2ccccc2F)CCO1 (stereo not given),Percent Effect,"30.3 µM, […]",18.65%
OC1(Cn2ccnc2)CCN(C[C@]2(O)CCCN3CCCC[C@@H]32)CC1,Percent Effect,"30.3 µM, […]",-28.91%
O=C(NCCO)Nc1cccc(Cl)c1SC(F)F,Percent Effect,"30 µM, 30.03 µM",-27.47%
CC(=O)NCCNC(=O)Nc1cccc(Cl)c1SC(F)F,Percent Effect,"30.3 µM, […]",17.25%
CC(C(=O)Nc1cccc(Cl)c1SC(F)F)S(C)(=O)=O (stereo not given),Percent Effect,"30.3 µM, […]",58.19%
COc1ccc2c(c1)OCC(CNc1cc(N)nc(SC)n1)C2 (stereo not given),Percent Effect,"30.3 µM, […]",52.24%
Cc1cccc(CN2CCc3ncnc(N4CCOCC4)c3CC2)n1.O=C(O)C(F)(F)F,Percent Effect,"30 µM, 30.03 µM",-4.013%
Cc1cc(Nc2ccccn2)nc(C2CCCN(CCO)C2)n1.O=CO (stereo not given),Percent Effect,"30.3 µM, […]",32.66%
CNC(=O)C1CN(Cc2ccc(C#N)cc2F)c2ccccc2O1 (stereo not given),Percent Effect,"30.3 µM, […]",34.5%
CN(C)CCN1CC[C@@H]2[C@@H]1CCN2C(=O)c1cccc(Cl)c1,Percent Effect,"30.3 µM, […]",54.02%
Cn1cnc2c(-c3cccnc3)nc(C3CCN(S(C)(=O)=O)CC3)cc21,Percent Effect,"30.3 µM, […]",18.38%
FC1(F)CCN(Cc2cccnc2)CC12CCN(c1ccccc1)C2.O=C(O)C(F)(F)F.O=C(O)C(F)(F)F.O=C(O)C(F)(F)F (stereo not given),Percent Effect,"30.3 µM, […]",99.13%
Cn1ccnc1CN1CCC(F)(F)C2(CCN(c3cnccn3)C2)C1.O=C(O)C(F)(F)F (stereo not given),Percent Effect,"30.3 µM, […]",-10.04%
CC(NCc1ccc(OCC(N)=O)cc1)c1ccc2c(c1)CCCC2 (stereo not given),Percent Effect,"30.3 µM, […]",72.53%
O=c1[nH]ncc(NCCOc2cccc(Br)c2)c1Cl,Percent Effect,"30.3 µM, […]",33.92%
Cc1nc2c(c(NCC(O)C(F)(F)F)n1)CCNCC2 (stereo not given),Percent Effect,"30.3 µM, […]",-15.94%
Cc1nc(S(=O)(=O)N2CCC3(CCCCC3)C2)cn1C,Percent Effect,"30.3 µM, […]",-11.17%
Cc1nc(CN2CCCC2c2[nH]ncc2C(=O)N(C)C)cs1 (stereo not given),Percent Effect,"30.3 µM, […]",17.56%
Cc1c(C)n(Cc2ccccn2)c2nc3c(c(N)c12)CCCCC3,Percent Effect,"30.3 µM, […]",38.18%
CCn1ccnc1CN(C)c1nc(-c2ccc(Cl)cc2)nc2c1CNC2,Percent Effect,"30.3 µM, […]",20.89%
O=S(=O)(NCCc1c[nH]c2ccc(F)cc12)C1CCOCC1,Percent Effect,"30.3 µM, […]",23.05%
Cc1csc(CN2CCC[C@]3(C[C@@H](OCC4CC4)CO3)C2)n1.O=C(O)C(F)(F)F,Percent Effect,"30.3 µM, […]",2.266%
Cc1nc(N2C[C@@H](CN3CCCN(C)CC3)[C@@H](CO)C2)c2ccsc2n1,Percent Effect,"30.3 µM, […]",-13.66%
CC(C)c1noc(-c2ccc(NCC3CCCOC3)nc2)n1 (stereo not given),Percent Effect,"30.3 µM, […]",22.02%
CCN1CCCC(O)(CNCc2ccncc2)C1 (stereo not given),Percent Effect,"30.3 µM, […]",-12.57%
Cc1cnc(C(=O)N2CCCC3(CCN(c4cnn(C)c4)C3=O)C2)cn1 (stereo not given),Percent Effect,"30.3 µM, […]",-31.28%
CSCC[C@H](N)c1nnc(SCc2cc(C)ccc2C)o1.Cl,Percent Effect,"30.3 µM, […]",51.5%
CCOC(=O)C1(Cc2ccccc2-c2ccccc2OC)CCNCC1.Cl,Percent Effect,"30.3 µM, […]",51.68%
Cc1ccc(CN2CCc3nc(C(C)C)nc(O)c3CC2)s1,Percent Effect,"30.3 µM, […]",14.32%
CCS(=O)(=O)N1CCN(Cc2cccnc2)c2nc(C)ccc2C1.O=C(O)C(F)(F)F.O=C(O)C(F)(F)F,Percent Effect,"30.3 µM, […]",32.81%
CCS(=O)(=O)N1C[C@@H](c2ccccc2)[C@@]2(CCNC2=O)C1,Percent Effect,"30.3 µM, […]",42.69%
CC(C)c1nc(C(=O)N2C[C@H]3CC[C@@H]2CN(C2CCOCC2)C3)cs1,Percent Effect,"30.3 µM, […]",12.76%
Cc1ccc(OC2(C(=O)O)CCN(C(=O)c3cccc(F)c3)CC2)cn1,Percent Effect,"30.3 µM, […]",-5.312%
COc1cc2nc(NCc3cc(C)on3)nc(N)c2cc1OC,Percent Effect,"30.3 µM, […]",-3.382%
Cc1[nH]c2ccc(Cl)cc2c1CCNc1ncnc2c1CCNC2,Percent Effect,"30.3 µM, […]",54.3%
O=C1CO[C@H]2CN(Cc3cccc4[nH]ccc34)C[C@@H]2N1C1CCOCC1,Percent Effect,"30.3 µM, […]",12.12%
C1Cc2nc(CCNc3nc(C4CC4)nc4c3CCNCC4)sc2C1,Percent Effect,"30.3 µM, […]",95.48%
COC(C)(C)CC(C)NCc1cc(-c2ccco2)on1 (stereo not given),Percent Effect,"30.3 µM, […]",-19.81%
Nc1nccnc1C(=O)N(Cc1ccccc1O)CC1CCCO1 (stereo not given),Percent Effect,"30.3 µM, […]",-0.1848%
CCCOC(C)C(=O)NCc1cc2n(n1)CCCN(C1CCCCC1)C2 (stereo not given),Percent Effect,"30.3 µM, […]",20.03%
CCN(C)Cc1nc(-c2ccccc2NS(C)(=O)=O)oc1C,Percent Effect,"30.3 µM, […]",2.546%
O=C(NCC1CC1)Nc1cccc(N2CCN(CC3CC3)CC2)c1,Percent Effect,"30 µM, 30.03 µM",-6.352%
Cc1nc(C(C)Nc2ncnc3c2CCNCC3)c(C)s1 (stereo not given),Percent Effect,"30.3 µM, […]",9.224%
CNS(=O)(=O)c1ccc(CNC(=O)N(C)CC(C)C)cc1,Percent Effect,"30.3 µM, […]",72.03%
Cc1csc(N2CCN(Cc3cscn3)CC2C)n1 (stereo not given),Percent Effect,"30.3 µM, […]",-18.36%
Cc1nc(N)cc(N2CCCC(COc3cccc(F)c3)C2)n1 (stereo not given),Percent Effect,"30.3 µM, […]",87.26%
CCS(=O)(=O)N1CCOC2(CCCN(c3cnccn3)C2)C1.O=C(O)C(F)(F)F (stereo not given),Percent Effect,"30.3 µM, […]",26.09%
O=C(CCc1ccco1)NS(=O)(=O)N1CCOc2ccccc21,Percent Effect,"30.3 µM, […]",39.68%
Cc1ccc2c(n1)N(CCN(C)C)CCN(C(=O)c1cccs1)C2.O=C(O)C(F)(F)F.O=C(O)C(F)(F)F,Percent Effect,"30.3 µM, […]",50.31%
Cc1ccc(S(=O)(=O)N2CCN(CCC(N)=O)CC2)s1,Percent Effect,"30.3 µM, […]",13.04%
COCC(=O)N1CCCC(COc2ccccc2C)C1 (stereo not given),Percent Effect,"30.3 µM, […]",0.2743%
CC(=O)N1CCC(c2ccnc(Nc3cc(C(F)(F)F)ccn3)n2)C1 (stereo not given),Percent Effect,"30.3 µM, […]",43.14%
O=C1CCOC[C@]2(CN(Cc3ccccc3)C[C@H]2c2ccccc2)N1,Percent Effect,"30.3 µM, […]",-10.32%
Cc1cc(C)n(CC2CCCN2CC(=O)N(C)Cc2ccco2)n1 (stereo not given),Percent Effect,"30.3 µM, […]",34.8%
COCCNc1nc2c(c(NCC3CCOC3)n1)CCNCC2 (stereo not given),Percent Effect,"30.3 µM, […]",32.27%
CCC(CNc1ncnc2oc(C)nc12)Cc1ccccc1 (stereo not given),Percent Effect,"30.3 µM, […]",45.54%
NC(=O)CN1CCC(OCc2ccc(Cl)c(Cl)c2)CC1,Percent Effect,"30.3 µM, […]",39.98%
c1nc2c(c(NC3COC4(CCCC4)C3)n1)CCNCC2 (stereo not given),Percent Effect,"30.3 µM, […]",-7.058%
O=C(O)C(F)(F)F.O=C(c1cccc(Cl)c1)N1CC[C@H]2[C@H]1CCN2CC1CCOCC1,Percent Effect,"30 µM, 30.03 µM",39.19%
N#Cc1cnc2c(F)cc(F)cc2c1NC1CCN(CC(N)=O)CC1,Percent Effect,"30.3 µM, […]",54.87%
COCc1noc(CCNc2ncnc3c2CCNCC3)n1,Percent Effect,"30.3 µM, […]",2.148%
Cc1ccc2c(ccn2CCC(=O)NC[C@@H]2CCCN3CCCC[C@H]23)c1,Percent Effect,"30 µM, 30.03 µM",28.72%
CCCc1noc(C2CC(=O)N(Cc3ccccc3)C2)n1 (stereo not given),Percent Effect,"30.3 µM, […]",62.8%
O=C(O)C1CN(c2cncc(Cc3ccccc3)n2)C1,Percent Effect,"30.3 µM, […]",57.22%
CC(=O)c1ccc(N2CCCC(CO)(Cc3ccccc3C)C2)nc1 (stereo not given),Percent Effect,"30.3 µM, […]",44.66%
CCc1c(-c2ccccc2)nc2c(c(C)c(C)n2CCN(C)C)c1N,Percent Effect,"30.3 µM, […]",100.7%
NC(=O)C1CCN(S(=O)(=O)c2cnn(-c3ccccc3)c2)C1 (stereo not given),Percent Effect,"30.3 µM, […]",30.89%
CN1CCN(c2ncc3c(=O)n(-c4cccc(F)c4)c(=O)[nH]c3n2)CC1,Percent Effect,"30 µM, 30.03 µM",19.86%
Cc1nccn1CCN(C)c1nc(-c2cccnc2)nc2c1CCNC2,Percent Effect,"30.3 µM, […]",20.05%
COc1ccc(C2CCCN2C(=O)c2ccc(=O)n(C)c2)cc1OC (stereo not given),Percent Effect,"30.3 µM, […]",-9.758%
COc1cccc(OCC2CCCN(c3cc(C(N)=O)ccn3)C2)c1 (stereo not given),Percent Effect,"30.3 µM, […]",42.88%
CCOCC(O)CN1CCN(C(=O)C2CCC2)CC1 (stereo not given),Percent Effect,"30.3 µM, […]",23.63%
c1nc(CCNc2nc(C3CC3)nc3c2CCNCC3)c[nH]1,Percent Effect,"30.3 µM, […]",9.64%
